# From PubChem BioAssay (NCATS)
# “And” between values parts separate entries of the source, which are not always exact repeats. Equal values may be shown once. Records with an inconclusive call do not appear. Entries that show only a call come without a potency. The source made the active and inactive calls. The call rests on the fitted dose curve; in most records, active means well fitted curve in the direction sought with a large enough effect; inconclusive means small, poorly fitted or top-dose-only effect, or another doubt; inactive means no such curve, though single readings can be large; an effect the other way counts as inactive or inconclusive.
# Tests used:
# [1] = Primary qHTS for inhibitors of nuclear receptor binding SET domain protein 2 (NSD2) in an isogenic RCH-ACV NSD2 p.E1099K mutant (9B) (AID 1645876); further: nearly all actives have a fitted effect of over 70% in size; further: potency means the concentration at half of the fitted maximal effect
# [2] = Primary qHTS for inhibitors of nuclear receptor binding SET domain protein 2 (NSD2) in an RCH-ACV wild type WT cells (2C) (AID 1645877); further: nearly all actives have a fitted effect of over 70% in size
# [3] = target: Rap guanine nucleotide exchange factor 3 (Homo sapiens) (UniProt O95398); assay: Confirmatory qHTS for agonist of cAMP-regulated guanine nucleotide exchange factor 3 (EPAC1) (AID 1645881);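 further: EPAC1 catalysed release of BODIPY-GDP from Rap1B seen as fluorescence loss; nearly all actives have a fitted effect of over 75% in size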
# Sequence of Rap guanine nucleotide exchange factor 3 (Homo sapiens) (O95398 whole entry, looked up): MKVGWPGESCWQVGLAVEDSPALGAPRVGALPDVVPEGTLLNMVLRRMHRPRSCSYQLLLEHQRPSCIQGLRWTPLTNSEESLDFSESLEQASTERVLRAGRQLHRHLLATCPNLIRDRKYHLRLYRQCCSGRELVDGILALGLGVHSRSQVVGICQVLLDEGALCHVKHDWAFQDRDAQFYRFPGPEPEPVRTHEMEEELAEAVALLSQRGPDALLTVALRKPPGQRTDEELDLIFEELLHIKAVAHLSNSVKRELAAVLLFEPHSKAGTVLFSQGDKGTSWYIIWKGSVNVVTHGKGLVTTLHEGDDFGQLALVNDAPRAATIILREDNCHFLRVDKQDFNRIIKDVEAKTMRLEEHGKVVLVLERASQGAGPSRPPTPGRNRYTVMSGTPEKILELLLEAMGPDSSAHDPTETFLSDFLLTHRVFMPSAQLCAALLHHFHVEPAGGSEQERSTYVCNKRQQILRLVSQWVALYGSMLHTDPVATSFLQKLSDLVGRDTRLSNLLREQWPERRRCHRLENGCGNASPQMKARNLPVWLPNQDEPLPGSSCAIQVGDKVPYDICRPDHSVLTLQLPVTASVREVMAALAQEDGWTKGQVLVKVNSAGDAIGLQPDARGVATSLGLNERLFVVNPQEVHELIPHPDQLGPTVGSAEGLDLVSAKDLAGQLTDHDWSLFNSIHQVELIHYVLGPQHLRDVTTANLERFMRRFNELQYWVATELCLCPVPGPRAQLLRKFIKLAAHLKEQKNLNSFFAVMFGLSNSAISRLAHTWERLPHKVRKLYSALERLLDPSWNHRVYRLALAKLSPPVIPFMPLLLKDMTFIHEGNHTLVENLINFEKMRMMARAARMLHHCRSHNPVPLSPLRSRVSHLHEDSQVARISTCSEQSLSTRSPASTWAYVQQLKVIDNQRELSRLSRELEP
# [4] = target: Rap guanine nucleotide exchange factor 4 (Homo sapiens) (UniProt Q8WZA2); assay: Confirmatory qHTS for agonist of cAMP-regulated guanine nucleotide exchange factor 4 (EPAC2) (AID 1645884);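 further: nucleotide exchange releases bodipy-GDP from Rap1 and this lowers its fluorescence; nearly all actives have a fitted effect of over 65% in size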
# Sequence of Rap guanine nucleotide exchange factor 4 (Homo sapiens) (Q8WZA2 whole entry, looked up): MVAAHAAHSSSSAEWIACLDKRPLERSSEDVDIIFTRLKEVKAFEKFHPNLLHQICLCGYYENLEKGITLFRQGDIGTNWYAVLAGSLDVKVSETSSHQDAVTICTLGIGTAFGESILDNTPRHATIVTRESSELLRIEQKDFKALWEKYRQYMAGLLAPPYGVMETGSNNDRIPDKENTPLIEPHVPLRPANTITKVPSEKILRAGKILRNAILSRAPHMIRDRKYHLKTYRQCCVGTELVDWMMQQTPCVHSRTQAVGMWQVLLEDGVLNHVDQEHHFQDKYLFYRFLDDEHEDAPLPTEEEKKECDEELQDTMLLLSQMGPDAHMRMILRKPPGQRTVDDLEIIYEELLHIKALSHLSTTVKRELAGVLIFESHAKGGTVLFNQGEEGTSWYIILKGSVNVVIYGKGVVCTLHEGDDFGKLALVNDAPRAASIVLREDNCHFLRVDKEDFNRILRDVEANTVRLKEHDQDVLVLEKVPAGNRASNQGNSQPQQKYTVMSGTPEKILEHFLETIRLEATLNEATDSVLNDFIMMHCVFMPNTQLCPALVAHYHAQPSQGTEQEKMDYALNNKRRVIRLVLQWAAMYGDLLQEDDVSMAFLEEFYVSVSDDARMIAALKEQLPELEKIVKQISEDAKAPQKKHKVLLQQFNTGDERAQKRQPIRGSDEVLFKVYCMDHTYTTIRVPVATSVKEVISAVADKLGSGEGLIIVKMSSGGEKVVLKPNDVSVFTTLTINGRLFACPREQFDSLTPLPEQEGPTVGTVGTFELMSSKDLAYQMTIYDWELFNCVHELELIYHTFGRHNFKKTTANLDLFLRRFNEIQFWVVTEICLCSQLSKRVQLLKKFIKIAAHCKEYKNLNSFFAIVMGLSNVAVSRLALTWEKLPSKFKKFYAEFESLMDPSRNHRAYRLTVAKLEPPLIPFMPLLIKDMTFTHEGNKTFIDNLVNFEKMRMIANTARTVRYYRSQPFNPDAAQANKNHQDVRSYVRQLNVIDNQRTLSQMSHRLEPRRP
# [5] = target: Rap guanine nucleotide exchange factor 4 (Homo sapiens) (UniProt Q8WZA2); assay: Confirmatory qHTS for antagonist of cAMP-regulated guanine nucleotide exchange factor 4 (EPAC2) (AID 1645885); further: potency means the concentration at half of the fitted maximal effect; nearly all actives have a fitted effect of over 25% in size
# [6] = target: Catechol O-methyltransferase (Homo sapiens) (UniProt P21964); assay: Confirmatory Screen for Target Class Profiling of Small Molecule Inhibitors of Methyltransferases (AID 1745852); conditions: MTase-Glo luminescence, SAH detection, recombinant enzyme; measured here: COMT max response; stronger effect = lower value
# Sequence of Catechol O-methyltransferase (Homo sapiens) (P21964 whole entry, looked up): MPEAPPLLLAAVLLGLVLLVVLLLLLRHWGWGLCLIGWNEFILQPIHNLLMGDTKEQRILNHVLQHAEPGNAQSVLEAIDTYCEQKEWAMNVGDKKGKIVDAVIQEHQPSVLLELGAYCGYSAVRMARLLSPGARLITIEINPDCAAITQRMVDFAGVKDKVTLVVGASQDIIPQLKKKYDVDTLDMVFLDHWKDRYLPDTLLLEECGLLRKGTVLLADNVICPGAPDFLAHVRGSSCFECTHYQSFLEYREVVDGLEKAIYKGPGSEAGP
smiles,measurement,setting,value
O=C(O)c1ccc2[nH]cc(CCCCN3CC=C(c4ccccc4)CC3)c2c1,Potency,[1],inactive
same,Potency,[2],inactive
CC(C)(C)CC(C)(C)c1ccc(O)cc1,Potency,[1],24.3 µM (active)
same,outcome,[3],inactive
same,outcome,[4],inactive
same,Potency,[5],49.4 µM (active) and 56.9 µM (active)
FC(F)(F)c1cccc(C2=CCN(CCc3ccc4ccccc4c3)CC2)c1,Potency,[1],inactive
same,Potency,[2],inactive
Cc1cc(SCc2sc(-c3ccc(C(F)(F)F)c(F)c3)nc2C)ccc1OCC(=O)O,Potency,[1],inactive
same,Potency,[2],inactive
CN1C[C@H](CNC(=O)OCc2ccccc2)C[C@@H]2c3cccc4c3c(cn4C)C[C@H]21,activity,[6],-5.5%
Cc1ccc(-c2nc3ccc(C)cn3c2CC(=O)N(C)C)cc1,Potency,[1],inactive
same,Potency,[2],inactive
OCCOc1ccccc1,Potency,[1],inactive
same,Potency,[2],inactive
CC[N+](CC)(CC)CC,Potency,[1],inactive
same,Potency,[2],inactive
same,activity,[6],2.75%
CC1OC(C)OC(C)O1 (configuration not stated),Potency,[1],inactive
same,Potency,[2],inactive
CCCC1CCCCN1 (configuration not stated),Potency,[1],inactive
same,Potency,[2],inactive
